# In PubChem BioAssay AID431 (Sanford-Burnham Center for Chemical Genomics, 2006):
# The campaign covered roughly 63,000 compounds. About 1,100 (1.7%) were called active.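 Rule for the calls: active = compounds whose percent cytotoxicity in the single-dose primary screen, scaled between solvent and toxic-drug controls, exceeds 50; inactive = the rest.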 The sample as a whole holds a higher share of actives than the screen did. Measured potencies and affinities stand elsewhere.
# Test: cytotoxicity in KRAS-transformed pancreatic duct cells, primary screen, cell-based, fluorescence, HTS (AID 431);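 note: 0% = DMSO solvent wells and 100% = doxorubicin-treated wells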
# Details: HPDE-C7K KRASV12 cells, Alamar Blue viability, 48 h; at 10 µM; active compounds read high
row,SMILES,cytotoxicity
1,COc1ccc(S(=O)(=O)N2CCCCC2)cc1C(C)C,-10.6% (inactive)
2,Cc1ccc(NC(=O)CCn2c(=O)oc3ccccc32)c(C)c1,-9.2% (inactive)
3,O=C(C(Cc1ccccc1)n1cccc1)N1CCc2ccccc21 (stereo not drawn),-1.9% (inactive)
4,O=C(c1ccc(S(=O)(=O)N2CCCC2)cc1)N1CCN(Cc2ccc3c(c2)OCO3)CC1,4.3% (inactive)
5,CCN1C(=O)c2cccc3c(NC(=O)c4cccc(N5C(=O)CCC5=O)c4)ccc1c23,-10.7% (inactive)
6,O=C(O)CCn1[nH]c(=O)ccc1=O,-18.2% (inactive)
7,COc1ccc(NC(=O)CS(=O)CC(=O)NCc2cccc(C(F)(F)F)c2)cc1 (stereo not drawn),1% (inactive)
8,O=C(O)CCC(=O)N1CCN(c2cccc(Cl)c2)CC1,-6.3% (inactive)
9,O=C(NCCc1cn2ccccc2n1)c1ccc(Br)o1,-1.7% (inactive)
10,CCOC(=O)c1ccc(OCC(=O)c2ccc(O)cc2O)cc1,11.9% (inactive)
11,O=C(Nc1cnn(Cc2ccccc2)c1)c1cc2nc(-c3ccco3)cc(C(F)(F)F)n2n1,24.8% (inactive)
12,C=CCn1c(=N)n(CC(=O)OC)c2ccccc21,8.1% (inactive)
13,O=C(NCC1CCCO1)c1csc2c1CCCCC2 (stereo not drawn),-11.1% (inactive)
14,COc1cc(C2C3C(=O)N(c4ccccc4)C(=O)C3ON2c2ccccc2)ccc1O (stereo not drawn),3.7% (inactive)
15,CCOC(=O)C1=C(CSc2nc(C)ccc2C#N)OC(N)=C(C#N)C1c1cccc(OC)c1OC (stereo not drawn),57.6% (active)
16,Cc1ccc2c(c1)nnn2C1CCN(CC(=O)Nc2ccc3c(c2)OCCO3)CC1,-7.5% (inactive)
17,Fc1ccc(-c2cc3nc(-c4ccccc4)cc(N4CCN(CCN5CCOCC5)CC4)n3n2)cc1,44.9% (inactive)
18,O=C(Nc1nnc(C2CC2)o1)c1ccc(S(=O)(=O)N2CCCc3ccccc32)cc1,60.6% (active)
19,COc1ccc(OC)c(NC(=O)c2cnc3ccccn3c2=O)c1,12.6% (inactive)
20,O=c1oc(-c2cccs2)nc2sc3c(c12)CCC3,33% (inactive)
21,Cc1nc(SCC(=O)NCc2ccco2)c2c3c(sc2n1)CCCC3,2.5% (inactive)
22,COC(=O)c1ccc(N=c2sc(C(=O)OC)cc(=O)n2C)cc1,-16.7% (inactive)
23,O=C(NCc1ccco1)C(Cc1ccccc1)N1C(=O)c2ccccc2C1=O (stereo not drawn),-12.8% (inactive)
24,N#C/C(=C\c1ccc(O)c(O)c1)S(=O)(=O)c1ccccc1,5.4% (inactive)
25,O=C1c2oc3ccc(F)cc3c(=O)c2C(c2ccncc2)N1CCN1CCOCC1 (stereo not drawn),-11.5% (inactive)

row,SMILES,cytotoxicity
1,Cc1ccc2[nH]c3c(c2c1)CN(C(=O)CN1CCCc2ccccc21)CC3,54.4% (active)
2,CCC(C)C(=O)Nc1c2c(nc3c1CCC3)CCCC2 (stereo not drawn),-5.8% (inactive)
3,O=C1C(=C(O)c2ccccc2)C(=O)c2ccccc21,2% (inactive)
4,CN(C)c1oc(-c2ccc(OCc3ccc(Cl)cc3)cc2)nc1C#N,51.7% (active)
5,CCOC(=O)CCCCNCc1ccccc1,-6.1% (inactive)
6,O=C(Nc1ccc(N2CCN(C(=O)c3ccco3)CC2)c(Cl)c1)c1c(F)c(F)c(F)c(F)c1F,103% (active)
7,CCc1ccc(-c2nc(CN3CCCC(C(=O)NCCc4ccc(OC)c(OC)c4)C3)c(C)o2)cc1 (stereo not drawn),5.5% (inactive)
8,O=C(NCc1ccco1)c1cccnc1-c1nc2ccccc2s1,0% (inactive)
9,CCn1c2ccccc2c2nnc(SCCCn3c(=O)[nH]c4ccccc43)nc21,2.7% (inactive)
10,O=C(NCCCc1ccccc1)c1ccccc1O,-6.1% (inactive)
11,COc1ccc(S(=O)(=O)N(C)CC(=O)Nc2cccc(C(C)=O)c2)cc1,-14.2% (inactive)
12,N=c1n(CCN2CCOCC2)c2ccccc2n1CC(O)COc1ccccc1 (stereo not drawn),-9.7% (inactive)
13,O=C(CSc1nc(-c2ccccc2)cc(=O)[nH]1)N1CCOCC1,8.9% (inactive)
14,COc1ccc2c(c1)sc1nc(-c3ccccc3)cn12,53.3% (active)
15,COc1cc(C2NC(=O)c3ccccc3O2)cc(OC)c1OC (stereo not drawn),-13.8% (inactive)
16,Cc1cccc2cc(C#N)c(SCCN3CCCCC3)nc12,57.1% (active)
17,CCOC(=O)CSc1nc2cc(OC)ccc2cc1C#N,12.3% (inactive)
18,CCOC(=O)c1cccc(Nc2nc(C)cc(C)n2)c1,0.1% (inactive)
19,CCCOC(=O)C1=C(C)NC2=C(C(=O)C(C(=O)OC)C(C)C2)C1c1ccc(N(CC)CC)cc1 (stereo not drawn),-15.1% (inactive)
20,CCC(C)NC(=O)CN(c1ccc2c(c1)OCO2)S(=O)(=O)c1c(C)n[nH]c1C (stereo not drawn),3.1% (inactive)
21,CCOCCN1CCN(c2c(C)c(C)nc3cc(-c4cc(OC)cc(OC)c4)nn23)CC1,9.5% (inactive)
22,CC1CN(S(=O)(=O)c2ccc(NC(=O)c3ccco3)cc2)CC(C)O1 (stereo not drawn),-0.1% (inactive)
23,COc1ccc(C(=O)N2CCCC(c3nc(-c4cccs4)no3)C2)cc1 (stereo not drawn),3% (inactive)
24,CCOc1cc(NC(=O)c2ccco2)c(OCC)cc1NC(=O)c1cc(OC)c(OC)c(OC)c1,7.5% (inactive)
25,NC(=O)c1ccsc1NC(=O)c1nc(-c2ccccc2)n(-c2ccccc2)n1,9.4% (inactive)

row,SMILES,cytotoxicity
1,O=C(COC(=O)CCC1CCCC1)Nc1ccc(Cl)cn1,-7.1% (inactive)
2,Oc1c(CN2CCCCC2)cc(COCc2ccccc2)c2cccnc12,2.2% (inactive)
3,c1ccc(N2CCOCC2)c(Nc2nc3ccccc3n3cnnc23)c1,0.7% (inactive)
4,C=CCNc1nc(NCc2ccccc2)c(C#N)c2c1CN(C)CC2,19.2% (inactive)
5,COc1ccc(OC)c(NS(=O)(=O)c2ccc(SC)cc2)c1,30.3% (inactive)
6,Cc1ccc2c(c1)c1c3n2CCN(C(=O)C2CC2)C3CCC1 (stereo not drawn),-2.9% (inactive)
7,CCOc1ccc2[nH]c(O)c(NC(C)=O)c2c1,-16.9% (inactive)
8,CCCNC(=O)Cc1ncn[nH]1,3.6% (inactive)
9,COC(=O)c1ccc(C(=O)OC)c(NC(=O)Nc2ccc3c(c2)OCO3)c1,-0.1% (inactive)
10,Cc1cc(C)nc(SCc2nnc(SCC(=O)N3CCOCC3)o2)n1,4.2% (inactive)
11,COc1ccc(-c2cc(C(=O)N3CCN(c4ccccn4)CC3)c3ccccc3n2)cc1,5.9% (inactive)
12,CCc1ccccc1N(C(=O)c1cccs1)C1C=CS(=O)(=O)C1 (stereo not drawn),-8.1% (inactive)
13,O=C(CNC(=O)c1ccco1)OCc1ccc(Cl)cc1,-3% (inactive)
14,Fc1ccc(-c2ccc(-c3nn4c(-c5ccco5)nnc4s3)o2)cc1,83.7% (active)
15,COc1cc2c(=O)n(Cc3ccco3)c(=O)n(CC(=O)c3cccc(Br)c3)c2cc1OC,50% (active)
16,O=C(COC(=O)c1ccc(Br)c(S(=O)(=O)N2CCOCC2)c1)NCC1CCCO1 (stereo not drawn),-3.7% (inactive)
17,Cc1cccc2cc(C(c3nnnn3CC3CCCO3)N3CCc4ccccc4C3)c(=O)[nH]c12 (stereo not drawn),-7.5% (inactive)
18,CCN1CCN(c2ncc(C(=O)Nc3cc(Cl)c(OC)cc3OC)c3ccccc23)CC1,11.7% (inactive)
19,Cc1ccc(-c2cc(-c3ccc(C)o3)nc(N)c2C#N)cc1,-2.5% (inactive)
20,COc1ccc(OC)c(NC(=O)c2cc3n(n2)C(C(F)(F)F)CC(c2ccc4c(c2)OCO4)N3)c1 (stereo not drawn),42.4% (inactive)
21,CC(C)N1C(=O)C2C(C(=O)NC3CCCCC3)C3C=CC2(O3)C1C(=O)NC1CCCCC1 (stereo not drawn),13.7% (inactive)
22,Cc1cc(Cl)ccc1OCc1nc(-c2ccc(O)cc2)n[nH]1,86.2% (active)
23,CCn1c(SCC(=O)Nc2nc3ccccc3s2)nnc1-c1ccc(OC)cc1,78.6% (active)
24,COc1ccc(C(=O)CSc2nnc(-c3cc4ccccc4cc3O)n2Cc2ccco2)cc1,66.1% (active)
25,CCn1c(SCC(=O)Nc2ccc(S(N)(=O)=O)cc2)nnc1-c1cccc(OC)c1,6.1% (inactive)

row,SMILES,cytotoxicity
1,COc1cc(CC(=O)NCc2ccc3c(c2)OCO3)cc(OC)c1OC,-11.8% (inactive)
2,CN(C)c1ccc(-c2nn3c(-c4ccccc4Cl)nnc3s2)cc1,57.1% (active)
3,Cc1oc(C)c2c(=O)ccc3c(c12)OC(N)=C(C#N)C3c1ccccc1 (stereo not drawn),-7.8% (inactive)
4,O=C(Nc1ccc2oc(-c3ccccc3)nc2c1)c1ccc2c(c1)OCCO2,37% (inactive)
5,Cc1c(C(=O)N2CCOCC2)[nH]c2c1C(=O)CC(c1ccc(Cl)cc1)C2 (stereo not drawn),-7.4% (inactive)
6,Cc1cc(C(=O)OCC(=O)c2c(N)n(C)c(=O)n(C)c2=O)c(C)n1-c1ccccc1,1.3% (inactive)
7,Cc1cccn2c(=O)c3cc(C(=O)N4CCc5ccccc54)n(C)c3nc12,1.3% (inactive)
8,COc1cccc(C2=CC(c3cccc(OC)c3OC)n3nnnc3N2)c1 (stereo not drawn),58.1% (active)
9,CCCCOc1ccc(C(=O)N2CCC(C)CC2)cc1,-4.4% (inactive)
10,Cc1cccc(N2CCN(c3cc(C)nc4nnnn34)CC2C)c1 (stereo not drawn),-38.8% (inactive)
11,CCCCn1c(=N)n(CC(O)COc2cccc(C)c2)c2ccccc21 (stereo not drawn),50.9% (active)
12,O=C(NCc1ccc2c(c1)OCO2)c1cccc(Cl)c1,3.6% (inactive)
13,O=C(CCN1CCCC1Cc1ccccc1)c1ccc2c(c1)OCCO2 (stereo not drawn),-15.3% (inactive)
14,O=C(Cn1c(=O)oc2ccccc21)N1CCCCC1,-21% (inactive)
15,CCOC(=O)c1c(C)oc2c1c1c(c3ccccc32)OCN(Cc2cccnc2)C1,29.9% (inactive)
16,O=C(Nc1ccc2c(c1)nc1n2CCN(C2CCCCC2)C1)c1ccco1,-30.2% (inactive)
17,COCCOC(=O)c1c(C)oc2ccc(NS(=O)(=O)c3ccccc3)cc12,17.1% (inactive)
18,Cn1c(NC(=O)c2cccnc2)nc2ccccc21,0.4% (inactive)
19,Cc1nnc(SCC(=O)NCc2cccs2)n1-c1ccccc1,-5.1% (inactive)
20,CCCCN(CCCC)S(=O)(=O)c1ccc(C(=O)Nc2nnc(CSC)o2)cc1,70.1% (active)
21,COc1ccc(-c2nnc(SCCc3ccccc3)n2N)cc1,4.3% (inactive)
22,CCOc1ccccc1N1CC(O)=C(c2nc3ccccc3s2)C1=N,64.8% (active)
23,CCCC(=O)c1cc(F)c(N2CCN(C(=O)OCC)CC2)cc1C,-0.7% (inactive)
